According to PubChem BioAssay AID1159580 (chemical genetic matrix, 2015):
“And” between values parts separate entries of the source, which are not always exact repeats. Identical values can stand only once. The whole screen tested about 5,500 compounds, of which about 2,000 (36%) were called active. About 18% were inconclusive and are not listed. Cut-off read from the data, not from the text of the source: active = normalized growth mostly below about 0.91 (no sharp cut-off); inconclusive = no clear call, values can overlap the other calls; inactive = mostly above about 0.92. Some of the results follow.

Experiment: chemical genetic growth profiling, strain panel (AID 1159580);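 note: tested at 20 µM; growth read once vehicle control cultures reached saturation at 30 °C; 1 = growth at the plate median or of vehicle wells; lower values mean less growth of the strain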
Conditions: S. cerevisiae deletion strains, growth OD

Measured: normalized growth

C[C@H]1C(=O)CCC2[C@]3(C)CC[C@@]4(C)C5CC(C)(C)CC[C@]5(C)CC[C@]4(C)C3CC[C@@]21C (stereo partly drawn)
active: locus YBR021W, strain FUR4, hits give low values 0.713 | locus YDL192W, strain arf1, hits give low values 0.901 | locus YKR001C, strain vps1, hits give low values 0.876 | locus YNR052C, strain pop2, hits give low values 0.851
inactive: locus YAL021C, strain ccr4, hits give low values 0.979 | locus YAL026C, strain drs2, hits give low values 1.02 | locus YAL030W, strain snc1, hits give low values 1 | locus YBL061C, strain skt5, hits give low values 1 | locus YBR009C, strain hhf1, hits give low values 1.02 | locus YBR023C, strain chs3, hits give low values 1 | locus YBR171W, strain sec66, hits give low values 1 | locus YBR229C, strain ROT2, hits give low values 1.02 | locus YBR231C, strain swc5, hits give low values 0.997 | locus YBR279W, strain paf1, hits give low values 1.01 | locus YCL011C, strain gbp2, hits give low values 1.01 | locus YCL016C, strain dcc1, hits give low values 1 | locus YCL029C, strain bik1, hits give low values 0.968 | locus YCL061C, strain MRC1, hits give low values 1.01 | locus YCL069W, strain vba3, hits give low values 1.01 | locus YCR088W, strain abp1, hits give low values 1.01 | locus YDL005C, strain med2, hits give low values 0.995 | locus YDL035C, strain GPR1, hits give low values 0.983 | locus YDL040C, strain nat1, hits give low values 1.01 | locus YDL074C, strain BRE1, hits give low values 0.955 | locus YDL101C, strain DUN1, hits give low values 1.02 | locus YDL134C, strain PPH21, hits give low values 0.97 | locus YDL185W, strain tfp1, hits give low values 1.02 | locus YDR001C, strain nth1, hits give low values 1 | locus YDR069C, strain doa4, hits give low values 0.992 | locus YDR101C, strain arx1, hits give low values 0.981 | locus YDR137W, strain rgp1, hits give low values 0.987 | locus YDR159W, strain sac3, hits give low values 0.981 | locus YDR162C, strain NBP2, hits give low values 0.857 | locus YDR195W, strain ref2 0.966 | locus YDR297W, strain sur2, hits give low values 0.996 | locus YDR318W, strain mcm21, hits give low values 0.991 | locus YDR334W, strain swr1, hits give low values 1 | locus YDR335W, strain msn5, hits give low values 1.02 | locus YDR388W, hits give low values 1 | locus YDR392W, strain spt3, hits give low values 0.934 | locus YDR502C, strain sam2, hits give low values 0.97 | locus YEL003W, strain gim4, hits give low values 1.01 | locus YEL037C, strain rad23, hits give low values 0.999 | locus YEL061C, strain CIN8 (second series), hits give low values 1.01 | locus YEL061C, strain CIN8, hits give low values 1.02 | locus YER015W, strain faa2, hits give low values 1.01 | locus YER016W, strain bim1, hits give low values 0.994 | locus YER110C, hits give low values 1.01 | locus YER111C, strain swi4, hits give low values 0.998 | locus YER155C, strain BEM2 (second series), hits give low values 0.995 | locus YER155C, strain BEM2, hits give low values 1.03 | locus YER167W, strain BCK2, hits give low values 0.98 | locus YFR010W, strain ubp6, hits give low values 1.01 | locus YGL078C, strain dbp3, hits give low values 1.04 | locus YGL086W, strain mad1, hits give low values 0.974 | locus YGL167C, strain pmr1, hits give low values 1 | locus YGL173C, strain kem1, hits give low values 1.01 | locus YGL227W, strain vid30, hits give low values 1 | locus YGL240W, strain doc1, hits give low values 0.978 | locus YGL248W, strain PDE1, hits give low values 0.978 | locus YGL253W, strain hxk2, hits give low values 1.03 | locus YGR135W, strain pre9, hits give low values 1.01 | locus YGR252W, strain gcn5, hits give low values 0.902 | locus YHR013C, strain ard1, hits give low values 1.01 | locus YHR027C, strain rpn1, hits give low values 1.01 | locus YHR030C, strain SLT2, hits give low values 1.04 | locus YHR079C, strain IRE1 (second series), hits give low values 1.02 | locus YHR079C, strain IRE1, hits give low values 1.04 | locus YHR094C, strain hxt1, hits give low values 1.01 | locus YHR129C, strain ARP1, hits give low values 1 | locus YHR142W, strain chs7, hits give low values 1.03 | locus YHR200W, strain rpn10, hits give low values 0.951 | locus YIL066C, strain RNR3, hits give low values 0.969 | locus YIL073C, strain SPO22, hits give low values 1.02 | locus YIL125W, strain kgd1, hits give low values 1 | locus YIR030C, strain dcg1, hits give low values 1.02 | locus YJL092W, strain hpr5, hits give low values 1.01 | locus YJL095W, strain BCK1 (second series), hits give low values 0.999 | locus YJL095W, strain BCK1, hits give low values 0.936 and 1.01 | locus YJL115W, strain asf1, hits give low values 1 | locus YJL129C, strain trk1, hits give low values 1.01 | locus YJL134W, strain LCB3, hits give low values 1.03 | locus YJL154C, strain vps35, hits give low values 1 | locus YJL164C, strain tpk1, hits give low values 1.01 | locus YJL166W, strain qcr8, hits give low values 1 | locus YJL168C, strain set2, hits give low values 1.02 | locus YJL187C, strain SWE1 (second series), hits give low values 0.995 | locus YJL187C, strain SWE1, hits give low values 1 | locus YJR043C, strain POL32, hits give low values 0.949 | locus YJR066W, strain TOR1, hits give low values 0.984 | locus YKL009W, strain mrt4, hits give low values 1.03 | locus YKL068W, hits give low values 1.02 | locus YKL085W, strain MDH1 (second series), hits give low values 1.01 | locus YKL085W, strain MDH1, hits give low values 1.01 | locus YKL160W, strain elf1, hits give low values 1.01 | locus YKL190W, strain CNB1, hits give low values 1.02 | locus YKR026C, strain gcn3, hits give low values 0.999 | locus YKR091W, strain srl3, hits give low values 1.01 | locus YLL001W, strain dnm1, hits give low values 1 | locus YLL026W, hits give low values 1 | locus YLL041C, strain sdh2, hits give low values 1.01 | locus YLR027C, strain aat2, hits give low values 1 | locus YLR039C, strain RIC1, hits give low values 0.738 | locus YLR058C, strain SHM2, hits give low values 0.994 | locus YLR102C, strain apc9, hits give low values 1.02 | locus YLR113W, strain HOG1, hits give low values 0.965 | locus YLR221C, strain rsa3, hits give low values 0.995 | locus YLR258W, strain gsy2, hits give low values 1 | locus YLR262C, strain YPT6 (second series), hits give low values 1.01 | locus YLR268W, strain sec22, hits give low values 0.985 | locus YLR320W, strain mms22, hits give low values 1.01 | locus YLR342W, strain FKS1 (second series), hits give low values 0.992 | locus YLR342W, strain FKS1, hits give low values 1 | locus YLR357W, strain rsc2, hits give low values 0.977 | locus YLR370C, strain arc18, hits give low values 1.02 | locus YLR371W, strain rom2, hits give low values 1 | locus YLR384C, strain iki3, hits give low values 0.978 | locus YLR418C, strain cdc73, hits give low values 0.876 | locus YML016C, strain PPZ1, hits give low values 1.01 | locus YML032C, strain rad52, hits give low values 0.953 | locus YML120C, strain ndi1, hits give low values 0.998 | locus YML124C, strain tub3, hits give low values 1.02 | locus YMR058W, strain fet3, hits give low values 1.02 | locus YMR078C, strain ctf18, hits give low values 1.01 | locus YMR125W, strain sto1, hits give low values 0.995 | locus YMR129W, hits give low values 0.996 | locus YMR205C, strain PFK2, hits give low values 1.02 | locus YMR223W, strain ubp8, hits give low values 0.994 | locus YMR231W, strain pep5, hits give low values 0.996 | locus YMR263W, strain SAP30, hits give low values 1.02 | locus YMR307W, strain GAS1, hits give low values 1.04 | locus YNL067W, strain RPL9B, hits give low values 1.02 | locus YNL071W, strain lat1, hits give low values 1.01 | locus YNL153C, strain GIM3, hits give low values 1.01 | locus YNL183C, strain NPR1, hits give low values 0.981 | locus YNL209W, strain ssb2, hits give low values 1.02 | locus YNL233W, strain BNI4, hits give low values 1.01 | locus YNL248C, strain rpa49, hits give low values 0.919 | locus YNL250W, strain rad50, hits give low values 1.03 | locus YNL271C, strain bni1, hits give low values 1.01 | locus YNL298W, strain CLA4, hits give low values 0.993 | locus YNL307C, strain MCK1, hits give low values 0.984 | locus YNL322C, strain KRE1 (second series), hits give low values 0.985 | locus YNR049C, strain mso1, hits give low values 0.994 | locus YOL006C, strain TOP1, hits give low values 0.757 | locus YOL012C, strain htz1 1.29 | locus YOL147C, strain pex11, hits give low values 0.987 | locus YOR001W, strain rrp6, hits give low values 0.98 | locus YOR061W, strain CKA2, hits give low values 0.985 | locus YOR069W, strain VPS5, hits give low values 1.01 | locus YOR070C, strain gyp1, hits give low values 0.996 | locus YOR080W, strain dia2, hits give low values 1 | locus YOR083W, strain WHI5, hits give low values 1.01 | locus YOR106W, strain vam3, hits give low values 1.02 | locus YOR136W, strain idh2, hits give low values 0.994 | locus YOR144C, strain elg1, hits give low values 1 | locus YOR184W, strain ser1, hits give low values 0.967 | locus YOR231W, strain MKK1, hits give low values 0.985 | locus YOR265W, strain rbl2, hits give low values 0.993 | locus YOR270C, strain vph1, hits give low values 1.05 | locus YOR290C, strain snf2, hits give low values 0.991 | locus YOR316C, strain cot1, hits give low values 1.01 | locus YPL051W, strain arl3, hits give low values 0.999 | locus YPL055C, strain LGE1, hits give low values 0.938 | locus YPL078C, strain atp4, hits give low values 1.03 | locus YPL106C, strain sse1, hits give low values 0.989 | locus YPL240C, strain hsp82, hits give low values 0.997 | locus YPL256C, strain CLN2, hits give low values 1.05 | locus YPR119W, strain clb2, hits give low values 1.02 | locus YPR141C, strain kar3, hits give low values 1.02 | locus YPR163C, strain tif3, hits give low values 0.993 | locus YPR167C, strain met16, hits give low values 1.01 | strain wtn01, hits give low values 0.948
